# Compounds with a hit are over-represented: about 4.6% of the library has one in this group of screens.
# SKKanGAS inh – S. pyogenes SKKanGAS growth inhibitors in kanamycin, primary screen, streptokinase expression inhibitor project, SKKanGAS strain, BacTiter-Glo luminescence; 300,000 compounds, 1.3% hits; inhibition, % at 7.5 µM; 6 h;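 active = mean replicate score, as percent of positive control median, at least 50; inconclusive = mean below 50 but one replicate at or above 50; inactive = mean and every replicate below 50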;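 note: strain carries kanamycin resistance gene driven by streptokinase promoter and grows in 40 µg/ml kanamycin; loss of luminescence reflects streptokinase promoter inhibition or plain growth inhibition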
# tim10-1 inh – growth inhibitors of tim10-1 mutant yeast, primary screen, luminescence, uHTS. S. cerevisiae tim10-1 ts strain growth, BacTiter-Glo, 24 h. inhibition, % at 20 µM. 330,000 compounds, 2.2% hits. AID 463190, 2010;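 active = inhibition of at least 40%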;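 note: mutant grown at 25 °C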
# V-ATPase pHluor – regulators of yeast V-ATPase proton pumping, primary screen, pHLuorin cytosolic pH fluorescence | AID 504577, 2011 | 350,000 compounds, 0.37% hits | S. cerevisiae | response, % at 10 µM; in the data active = response mostly above about 7.3%, no sharp cut-off; inactive = mostly below about 5.4%; note: actives read high
# TIM10 inh – growth inhibitors of isogenic TIM10 control yeast, primary screen, counter-screen for tim10-1 yeast inhibitor project, luminescence, uHTS; AID 463195, 2010; S. cerevisiae TIM10 strain growth, BacTiter-Glo luminescence, 24 h; inhibition, % at 10 µM; 330,000 compounds, 1.4% hits;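 active = inhibition of 40% or more at the single tested concentration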;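 note: wild-type TIM10 isogenic control strain grown at permissive 25 °C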
# PfHsp90 yeast 2 – growth inhibition of PfHsp90-expressing yeast, primary screen, antimalarial PfHsp90 inhibitor project, S. cerevisiae, BacTiter-Glo luminescence, single point, set 2 | AID 504621, 2011 | 310,000 compounds, 0.32% hits | BacTiter-Glo ATP, 48 h; yeast lacking PDR1 and PDR3 efflux regulators | inhibition, % at 9.4 µM;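 active = every replicate shows inhibition above about 80%, whatever the replicate mean, limit read from the data; inconclusive = mean inhibition reaches the set limit but some replicate falls short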
# tim23-1 inh – growth inhibitors of tim23-1 mutant yeast, primary screen, luminescence, uHTS. S. cerevisiae tim23-1 growth, BacTiter-Glo luminescence, 24 h. 330,000 compounds, 1.3% hits. inhibition, % at 20 µM;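 active = growth inhibition of the mutant yeast at or above 50%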;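 note: temperature-sensitive mutant grown at 25 °C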
# tim10-1 confirm – growth inhibitors of tim10-1 mutant yeast, confirmation, single concentration, luminescence, S. cerevisiae; shares compounds with tim10-1 inh; inhibition, % at 20 µM; S. cerevisiae tim10-1 ts strain growth, BacTiter-Glo, 24 h; 7,400 compounds, 56% hits;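 active = inhibition of yeast growth at or above a set limit in either of two repeat tests at 20 µM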;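 note: tim10-1 mutant grown at permissive 25 °C to find synthetic lethal compounds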
# TIM10 conf – growth inhibitors of wild-type TIM10 yeast, confirmation, counter-screen for tim10-1 synthetic lethality project, single concentration, luminescence, S. cerevisiae. 4,600 compounds, 63% hits. inhibition, % at 10 µM. shares compounds with TIM10 inh. S. cerevisiae tim10 strain growth, BacTiter-Glo luminescence, 24 h. AID 463215, 2010;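 active = inhibition of yeast growth at or above a set limit in either of two replicates at 10 µM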; note: this counterscreen used the strain with wild-type TIM10
# tim23-1 confirm – tim23-1 mutant yeast growth inhibitors, confirmation, luminescence, single concentration | S. cerevisiae tim23-1 growth, BacTiter-Glo luminescence, 24 h | shares compounds with tim23-1 inh | AID 463218, 2010 | 4,400 compounds, 83% hits | inhibition, % at 20 µM;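 active = inhibition above about 39% in either of two replicate wells at 20 µM, limit read from the data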;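 note: temperature-sensitive tim23-1 mutant grown at 25 °C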
# Hits are given with their value; . = inactive; ? = inconclusive; / = not tested or not shown.
SMILES,SKKanGAS inh,tim10-1 inh,V-ATPase pHluor,TIM10 inh,PfHsp90 yeast 2,tim23-1 inh,tim10-1 confirm,TIM10 conf,others
COc1cc(Br)cc(CNc2ccc(F)c([N+](=O)[O-])c2)c1O,.,55,.,44,.,54,33,40,tim23-1 confirm=56
O=C(Nc1csc([N+](=O)[O-])c1)Nc1ccccc1Cl,.,50.5,.,54.0,.,65.6,49.1,67.2,tim23-1 confirm=56.5
COc1ccc(-c2ccc(-c3cc(=O)oc4cc(OC)c(OC)c(OC)c34)cc2)cc1,/,.,.,.,.,.,/,/,
O=C(Nc1cccc(S(=O)(=O)N2CCCC2)c1)c1ccco1,/,.,.,.,.,.,/,/,
COc1cc(N/C(N)=N/c2nc(C)cc(C)n2)c(OC)cc1Cl,.,.,.,.,.,.,/,/,
COc1ccc(-c2nn(C)c(=O)[nH]2)cc1,.,.,.,.,.,.,/,/,
Cc1ccc(C2CC(c3cccs3)=NN2C(=O)c2ccco2)o1 (stereo not drawn),.,.,.,.,.,.,/,/,
CN(CC(=O)Nc1ccc(Cl)cc1F)C1=NS(=O)(=O)c2ccccc21,/,.,.,.,/,.,/,/,
C=CCNC(=O)/C(C#N)=C\c1cc(Cl)c(OCC)c(OC)c1,.,79,.,67,.,82,79,73,tim23-1 confirm=84
CC(=O)Nc1ccc(S(=O)(=O)N2CCN(c3cc(C)ccc3C)CC2)cc1,.,60,.,.,.,54,49,/,tim23-1 confirm=47
O=C1[C@H]2[C@@H](c3ccccc3)N[C@]3(CCCN(CC4CCCCC4)C3=O)[C@H]2C(=O)N1Cc1ccccc1,/,/,.,/,/,/,/,/,
O=C(C1CC1)N1CCc2cc(S(=O)(=O)NCCCN3CCCCC3)ccc21,.,.,.,.,.,.,/,/,
CCC(=O)Nc1cccc(-c2csc(-c3ccccc3)n2)c1,.,40,.,52,.,55,35,.,tim23-1 confirm=60
O=C(CCN1CCOCC1)N/N=C/c1cc(Br)cc(Br)c1O,57,.,.,58,.,63,/,50,tim23-1 confirm=62
Cc1ccc(C(=O)N2CCCCC2)cc1S(=O)(=O)N1CCOCC1,.,.,.,.,.,.,/,/,
N/C(=N\OC(=O)c1cccc(F)c1)c1ccccc1,.,55,.,61,/,68,56,62,tim23-1 confirm=66
O=C(N/N=C/c1ccsc1)c1cc2ccccc2o1,.,46,.,55,.,56,.,48,tim23-1 confirm=67
C[C@H]1CN([C@@H](C)CO)C(=O)CCCn2cc(nn2)CO[C@@H]1CN(C)S(=O)(=O)c1ccc(Oc2ccccc2)cc1,/,/,.,/,/,/,/,/,
Cc1cc(Nc2ccccc2)nc(-c2ccccc2O)n1,.,63.1,.,55.9,.,65.3,55.2,65.8,tim23-1 confirm=68.1
Cc1noc(C)c1S(=O)(=O)N(C)C[C@H]1Oc2ccc(NC(=O)CCC(F)(F)F)cc2C(=O)N([C@H](C)CO)C[C@@H]1C,/,.,.,.,.,.,/,/,
Cc1cc(O)c(C(=O)/C=C/c2ccc(Cl)cc2)c(=O)o1,.,47,.,.,.,53,40,/,tim23-1 confirm=52
O=C(Nc1cc(C(F)(F)F)ccc1-n1cncn1)c1ccc([N+](=O)[O-])o1,.,73.2,.,47.3,.,53.9,64.5,57.4,tim23-1 confirm=.
CCOC(=O)C1=C(C)Nc2nc(=S)[nH]n2C1c1ccc(Cl)cc1 (stereo not drawn),.,55,.,48,.,.,44,.,
COc1cccc(CNC(=O)COC(=O)c2nc(Cl)c(Cl)c(Cl)c2Cl)c1,/,55.6,.,.,.,60.3,45.7,/,tim23-1 confirm=57.0
CCOCc1cc(=O)[nH]c(SC)n1,.,.,.,.,.,.,/,/,
SMILES,SKKanGAS inh,tim10-1 inh,V-ATPase pHluor,TIM10 inh,PfHsp90 yeast 2,tim23-1 inh,tim10-1 confirm,TIM10 conf,others
COc1ccc(Cl)cc1C(=O)Nc1ccc(NC(=O)C(C)C)cc1,.,53,.,41,.,53,45,36,tim23-1 confirm=42
CCCn1c(=O)c(C(=O)NC(C)c2ccccc2)c(O)c2ccccc21 (stereo not drawn),.,.,.,.,.,.,/,/,
N/C(=N\OC(=O)CCc1ccccc1)c1ccccc1Cl,.,64.3,/,47.2,.,56.0,60.2,42.5,tim23-1 confirm=48.5
O=C(NCCc1ccccc1)C(=O)c1c(-c2ccccc2)cc2ccccn12,.,51.4,.,.,.,53.3,35.7,/,tim23-1 confirm=53.8
OC1CCCCC1,/,.,.,.,.,.,/,/,
Cc1ccc(NC(=O)C2CCN(c3cnccn3)CC2)cc1,.,.,.,.,.,.,/,/,
CCCc1c(O)nc(SC2CC(=O)N(c3ccc(C)c(Cl)c3)C2=O)[nH]c1=O (stereo not drawn),.,.,.,.,/,.,/,/,
COc1ccc([C@H]2CC(=O)C=C(c3cc(OC)ccc3OC)C2)cc1,/,.,.,.,.,.,/,/,
COc1ccc(NC(=O)CN2C(=O)NC(C)(C3CC3)C2=O)cc1S(=O)(=O)N1CCCCC1 (stereo not drawn),/,.,.,.,.,.,/,/,
O=C(Nc1cccc(O)c1)C1CC(c2ccc(Cl)cc2)=NO1 (stereo not drawn),.,.,.,.,.,.,/,/,
O=C(O)CSc1ncnc2scc(-c3ccccc3)c12,.,.,.,.,.,.,/,/,
Cc1ccc(-c2nn(-c3ccccc3)cc2C=O)o1,.,63,.,72,.,.,64,70,
O=C(Nc1ncc([N+](=O)[O-])s1)c1ccco1,.,40.2,.,46.2,.,53.4,39.9,.,tim23-1 confirm=47.5
CC1=NN(c2ccccc2)C(=O)/C1=C/c1ccc(-c2ccc(C)c(C(=O)O)c2)o1,.,48.0,.,.,.,65.7,35.0,/,tim23-1 confirm=58.8
CC12CCC3c4ccc(O)cc4CCC3C1CCC2=O (stereo not drawn),/,.,.,.,.,.,/,/,
C/C(=N\NC(=O)c1cc2c(s1)CCC(C)C2)c1ccc[nH]1 (stereo not drawn),/,.,.,.,.,.,/,/,
Cc1ccc(C2CC(=O)NC(SCc3ccccc3)=C2C#N)cc1 (stereo not drawn),.,.,.,.,.,.,/,/,
COc1cccc(C(=O)Oc2c(CN3CCOCC3)cc(Cl)c3cccnc23)c1,.,43.1,.,44.2,/,50.7,33.5,.,tim23-1 confirm=47.8
N#C/C(=C\c1ccc(F)c(F)c1)C(=O)NC1CCCCC1,.,52,.,65,.,68,65,78,tim23-1 confirm=59
CCCCCC(=O)NNC(=S)NC(=O)c1cccc([N+](=O)[O-])c1,.,.,.,.,.,.,/,/,

# Assay outcomes as filed in PubChem BioAssay.
